According to PubChem BioAssay (Tox21):
Results filed as inconclusive are left out. Active and inactive are the calls of the source. Unless noted, the call rests on the fitted dose curve; in most records, active means well fitted curve in the direction sought with a large enough effect in the repeat runs; inconclusive means weak or mixed curves; inactive means no such curve, though single readings can be large; an effect the other way counts as inactive or inconclusive.

Experiments:
[1] = qHTS assay to identify aromatase inhibitors - cell viability counter screen (AID 743084); settings: MCF-7 aro ERE viability, CellTiter-Fluor, 24 h; series mostly up to 70.3 µM;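 further: cells stimulated with testosterone during compound exposure; nearly all actives have a fitted effect of over 55% in size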; further: potency means the concentration at half of the fitted maximal effect
[2] = molecular target: Aryl hydrocarbon receptor (Homo sapiens) (UniProt P35869); assay: qHTS assay to identify small molecule that activate the aryl hydrocarbon receptor (AhR) signaling pathway (AID 743085); settings: HepG2 AhR-luc (HG2L7.5c1), luciferase, 24 h; series mostly up to 70.3 µM;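 further: HG2L7.5c1 human HepG2 liver cells with stably integrated DRE-driven firefly reporter; nearly all actives have a fitted effect of over 15% in size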
Aryl hydrocarbon receptor (Homo sapiens), sequence (P35869 whole entry, looked up): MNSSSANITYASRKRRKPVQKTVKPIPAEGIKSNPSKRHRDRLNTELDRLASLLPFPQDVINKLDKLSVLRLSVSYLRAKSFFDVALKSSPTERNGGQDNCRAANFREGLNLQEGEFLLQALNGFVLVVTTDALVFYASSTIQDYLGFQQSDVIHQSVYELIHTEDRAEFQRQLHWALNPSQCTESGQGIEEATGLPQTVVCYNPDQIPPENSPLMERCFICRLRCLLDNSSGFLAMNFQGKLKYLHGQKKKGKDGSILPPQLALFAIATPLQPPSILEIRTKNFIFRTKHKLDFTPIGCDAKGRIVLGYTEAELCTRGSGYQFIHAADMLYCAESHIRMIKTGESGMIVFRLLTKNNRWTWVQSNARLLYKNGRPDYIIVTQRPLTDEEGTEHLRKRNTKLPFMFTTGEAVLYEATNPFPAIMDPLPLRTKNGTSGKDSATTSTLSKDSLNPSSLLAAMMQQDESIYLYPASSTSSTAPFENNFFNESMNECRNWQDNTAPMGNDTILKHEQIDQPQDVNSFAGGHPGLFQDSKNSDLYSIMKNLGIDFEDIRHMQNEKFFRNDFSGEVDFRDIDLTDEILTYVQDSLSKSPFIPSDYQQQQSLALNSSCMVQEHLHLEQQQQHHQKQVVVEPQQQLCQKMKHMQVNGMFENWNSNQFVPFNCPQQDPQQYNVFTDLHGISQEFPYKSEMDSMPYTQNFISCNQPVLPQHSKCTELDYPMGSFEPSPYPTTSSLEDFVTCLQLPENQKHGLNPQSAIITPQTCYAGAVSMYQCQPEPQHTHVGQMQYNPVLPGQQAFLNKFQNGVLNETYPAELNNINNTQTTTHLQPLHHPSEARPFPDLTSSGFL
In short: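 Stably transfected human liver carcinoma cells (HG2L7.5c1; 20 DRE-firefly luciferase) were incubated 5 h, dosed, and kept 24 h at 37C. Agonism was scored from increased luciferase luminescence.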

[3] = qHTS assay to identify small molecule that activate the aryl hydrocarbon receptor (AhR) signaling pathway - cell viability counter screen (AID 743086); settings: HepG2-AhR-luc viability, CellTiter-Fluor, 24 h; series mostly up to 70.3 µM; further: nearly all actives have a fitted effect of over 45% in size; further: potency means the concentration at half of the fitted maximal effect;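 on viability change, negative = cytotoxic: HepG2 liver cells carrying the AhR DRE luciferase reporter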
In short: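 HepG2-AhR-luc (HG2L7.5c1) cells, 4000/well, were preincubated 5 h at 37C, exposed to compound in qHTS format for 24 hr at 37C, then given CellTiter-Fluor for 30 min; viability was read as fluorescence in the reporter wells.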

[4] = molecular target: Peroxisome proliferator-activated receptor gamma (Homo sapiens) (UniProt P37231); assay: qHTS assay to identify small molecule agonists of the peroxisome proliferator-activated receptor gamma (PPARg) signaling pathway (AID 743094; active means well fitted activation curve with a large enough effect in the signal ratio in the repeat runs, not every such curve was filed as active; the % refers to the signal ratio); settings: HEK293H PPARg-UAS-bla, beta-lactamase FRET ratio, 17 h; series mostly up to 57 µM
Peroxisome proliferator-activated receptor gamma (Homo sapiens), sequence (P37231 whole entry, looked up): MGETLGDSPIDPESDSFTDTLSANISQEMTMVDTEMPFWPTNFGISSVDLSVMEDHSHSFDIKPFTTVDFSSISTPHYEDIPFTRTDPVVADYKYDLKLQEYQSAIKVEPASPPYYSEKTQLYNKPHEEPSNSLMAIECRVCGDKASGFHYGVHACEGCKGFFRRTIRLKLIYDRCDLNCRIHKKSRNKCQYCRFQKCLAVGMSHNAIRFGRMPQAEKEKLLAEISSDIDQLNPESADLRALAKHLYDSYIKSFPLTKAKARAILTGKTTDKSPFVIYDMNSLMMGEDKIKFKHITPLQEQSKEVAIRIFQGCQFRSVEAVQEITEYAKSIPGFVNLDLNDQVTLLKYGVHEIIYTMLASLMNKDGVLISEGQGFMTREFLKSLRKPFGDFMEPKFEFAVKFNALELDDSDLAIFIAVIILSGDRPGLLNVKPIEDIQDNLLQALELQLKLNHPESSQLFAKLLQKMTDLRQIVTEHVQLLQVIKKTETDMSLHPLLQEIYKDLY
In short: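 GeneBLAzer PPARg UAS-bla HEK293H cells were plated, rested 5 h, then exposed to compounds for 17 h at 37C. Beta-lactamase activity was read by LiveBLAzer B/G FRET substrate fluorescence after 1 h at room temperature.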

[5] = molecular target: Peroxisome proliferator-activated receptor gamma (Homo sapiens) (UniProt P37231); assay: qHTS assay to identify small molecule antagonists of the peroxisome proliferator-activated receptor gamma (PPARg) signaling pathway (AID 743191; calls by dose curve; further: nearly all actives have a fitted effect of over 30% in size); settings: HEK293H PPARg-UAS-bla, beta-lactamase ratio, antagonist, 17 h; series mostly up to 62.6 µM
In short: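 GeneBLAzer PPARg UAS-bla HEK293H cells carrying a UAS-driven beta-lactamase reporter were plated at 3000 cells/well, preincubated 5 h at 37C, then given compound for 17 h at 37C; LiveBLAzer B/G FRET substrate was read after 1 h at room temperature.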

[6] = qHTS assay to identify small molecule antagonists of the peroxisome proliferator-activated receptor gamma (PPARg) signaling pathway - cell viability counter screen (AID 743194); settings: PPARg-bla HEK293H viability, CellTiter-Glo luminescence, 17 h, co-treated with 50 nM rosiglitazone; series mostly up to 62.6 µM; further: nearly all actives have a fitted effect of over 55% in size
In short: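 PPARg-UAS-bla HEK293H cells were plated, rested 5 h at 37 C, then treated with compounds plus rosiglitazone (50 nM final) for 17 h at 37 C; viability was then read by CellTiter-Glo luminescence after 30 min at room temperature.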

[7] = qHTS assay for small molecule agonists of the antioxidant response element (ARE) signaling pathway - cell viability counter screen (AID 743203; calls by dose curve; further: nearly all actives have a fitted effect of over 55% in size); settings: ARE-bla HepG2 viability, CellTiter-Glo luminescence, 16 h; series mostly up to 73.3 µM
In short: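 ARE-bla HepG2 cells were plated, rested 5 h at 37C/5% CO2, then exposed to compounds in DMSO for 16 h. Viability was read as CellTiter-Glo luminescence after 30 min at room temperature, in the same wells as the ARE screen.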

[8] = qHTS assay for small molecule activators of the heat shock response signaling pathway - cell viability counter screen (AID 743209); settings: HSE-bla HeLa viability, CellTiter-Glo luminescence, 5 h; series mostly up to 62.6 µM; further: nearly all actives have a fitted effect of over 50% in size
In short: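 HSE-bla HeLa cells plated overnight, then exposed to Tox21 compounds (23 nL in DMSO) for 5 h at 37 C. After the bla reporter read, CellTiter-Glo was added in the same wells and luminescence read after 30 min at room temperature.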

[9] = qHTS assay for small molecule activators of the heat shock response signaling pathway (AID 743210; active means well fitted activation curve with a large enough effect in the signal ratio in the repeat runs, with a control signal flat, not every such curve was filed as active; the % refers to the signal ratio); settings: HeLa HSE-bla reporter, beta-lactamase ratio, 5 h; series mostly up to 62.6 µM
In short: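 HSE-bla HeLa cells (beta-lactamase reporter under heat shock response elements) were exposed to compounds for 5 h at 37 C, then loaded with LiveBLAzer B/G FRET substrate for 2.5 h at room temperature before fluorescence reading.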

[10] = qHTS assay for small molecule agonists of the antioxidant response element (ARE) signaling pathway (AID 743202; active means well fitted activation curve with a large enough effect in the signal ratio in the repeat runs, not every such curve was filed as active; the % refers to the signal ratio); settings: HepG2 ARE-bla reporter, beta-lactamase FRET, 16 h; series mostly up to 73.3 µM
In short: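 Read-out: LiveBLAzer B/G FRET substrate fluorescence after 2 h at room temperature, following 16 h compound treatment at 37 C of HepG2 cells carrying an ARE-driven beta-lactamase reporter.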
On the % scale 0 is the no-effect control and ±100 the full control effect.

Nc1ncnc(Nc2ccccc2)n1
inactive: Potency [1] | Potency [2] | Potency [3] | outcome [4] | Potency [5] | outcome [6] | outcome [7] | outcome [8] | outcome [9]

CC/C=C\CC1=C(C)CCC1=O
inactive: Potency [1] | Potency [2] | Potency [3] | outcome [4] | Potency [5] | outcome [6] | outcome [7] | outcome [8] | outcome [9]

CC(C)NCC(O)COc1ccc(COCCOC(C)C)cc1 (stereo not drawn)
inactive: Potency [1] | Potency [2] | Potency [3] | outcome [4] | Potency [5] | outcome [6] | outcome [7] | outcome [8] | outcome [9]

OC[C@H](Cc1cccc(O)c1)[C@H](CO)Cc1cccc(O)c1
inactive: Potency [1] | Potency [2] | Potency [3] | outcome [4] | Potency [5] | outcome [6] | outcome [7] | outcome [8] | outcome [9]

CN(C)C(=O)CNC(=O)Cc1ccccc1
inactive: Potency [1] | Potency [2] | Potency [3] | outcome [4] | Potency [5] | outcome [6] | Potency [10] | outcome [7] | outcome [8] | outcome [9]

Nc1ccc([N+](=O)[O-])c(N)c1
active: Potency [1] 33.5 µM | Potency [3] 33.5 µM
inactive: Potency [2] | outcome [4] | Potency [5] | Potency [10] | outcome [7] | outcome [8] | outcome [9]

O=C(OCc1ccccc1)C(=O)OCc1ccccc1
inactive: Potency [1] | Potency [2] | Potency [3] | outcome [4] | Potency [5] | outcome [6] | outcome [7] | outcome [8]

COc1cc(NS(=O)(=O)c2ccc(N)cc2)nc(OC)n1
inactive: Potency [1] | Potency [2] | Potency [3] | outcome [4] | Potency [5] | outcome [6] | outcome [7] | outcome [8] | outcome [9]

CCC(C=O)CC
inactive: Potency [1] | Potency [2] | Potency [3] | outcome [4] | Potency [5] | Potency [10] | outcome [7] | outcome [8] | outcome [9]

COc1cc(C(=S)N2CCOCC2)cc(OC)c1OC
inactive: Potency [1] | Potency [2] | Potency [3] | outcome [4] | Potency [5] | outcome [6] | Potency [10] | outcome [7] | outcome [8] | outcome [9]

O=S(O)(O)=S
inactive: activity change, negative = cytotoxicity [1] 0.159% [at 8.47 µM] | activation [2] -4.49% [at 8.47 µM] | viability change, negative = cytotoxic [3] -5.98% [at 8.47 µM] | activation [4] 0.645% [at 7.08 µM] | ratio activity, negative = inhibition [5] 10.9% [at 5.95 µM] | activity change, negative = cytotoxicity [6] -0.949% [at 5.95 µM] | activation [10] -7.19% [at 8.36 µM] | viability change, negative = cytotoxic [7] 2.86% [at 8.36 µM] | activity change, negative = cytotoxicity [8] 5.21% [at 5.95 µM] | activation [9] -0.665% [at 5.95 µM]

COC(=O)CCCCCCCC(=O)OC
inactive: Potency [1] | Potency [2] | Potency [3] | outcome [4] | Potency [5] | outcome [6] | outcome [7] | outcome [8]

CC(=O)Nc1ccc(S(=O)(=O)Nc2ccc([N+](=O)[O-])cc2)cc1
inactive: Potency [1] | Potency [2] | Potency [3] | outcome [4] | Potency [5] | outcome [6] | outcome [7] | outcome [8]

C=CCCCCCCCCCCCC
inactive: Potency [1] | Potency [2] | Potency [3] | outcome [4] | Potency [5] | outcome [6] | outcome [7] | outcome [8] | outcome [9]

Cc1cc(C(C)(C)C)c(O)c(C)c1CC1=NCCN1
inactive: Potency [1] | Potency [2] | Potency [3] | outcome [4] | Potency [5] | outcome [6] | outcome [7] | outcome [8] | outcome [9]

C[C@@H](Oc1ccc(CNC(=O)c2cccnc2Oc2ccc3c(c2)OCO3)c(F)c1)C(=O)O
inactive: Potency [1] | Potency [2] | Potency [3] | outcome [4] | Potency [5] | outcome [6] | Potency [10] | outcome [7] | outcome [8] | outcome [9]

Cc1nc2n(c(=O)c1CCN1CCC(c3noc4cc(F)ccc34)CC1)CCC[C@H]2O
inactive: Potency [1] | Potency [2] | Potency [3] | outcome [4] | Potency [5] | outcome [6] | Potency [10] | outcome [7] | outcome [8] | outcome [9]

COc1ccc(OC)c(Cl)c1
inactive: Potency [1] | Potency [2] | Potency [3] | outcome [4] | Potency [5] | outcome [6] | outcome [7] | outcome [8] | outcome [9]

CC(CN)CC(C)(C)CCN (stereo not drawn)
inactive: Potency [1] | Potency [2] | Potency [3] | outcome [4] | Potency [5] | outcome [6] | outcome [7] | outcome [8] | outcome [9]

OCCCCC(O)CO (stereo not drawn)
inactive: Potency [1] | Potency [2] | Potency [3] | outcome [4] | Potency [5] | Potency [10] | outcome [7] | outcome [8] | outcome [9]

C=C(C)C(=O)OCCNC(C)(C)C
inactive: Potency [1] | Potency [2] | Potency [3] | outcome [4] | Potency [5] | outcome [6] | outcome [7] | outcome [8] | outcome [9]

CCCCNC1CC(C)(C)NC(C)(C)C1
inactive: Potency [1] | Potency [2] | Potency [3] | outcome [4] | Potency [5] | Potency [10] | outcome [7] | outcome [8] | outcome [9]

CCOC(=O)/C=C/c1ccccc1
inactive: Potency [1] | Potency [2] | Potency [3] | outcome [4] | Potency [5] | outcome [6] | outcome [7] | outcome [8]

CCOC(=O)[C@H](CCc1ccccc1)N[C@@H](C)C(=O)N1C(=O)N(C)C[C@H]1C(=O)O
inactive: Potency [1] | Potency [2] | Potency [3] | outcome [4] | Potency [5] | outcome [6] | Potency [10] | outcome [7] | outcome [9]

CCN1CCc2nc(N)oc2CC1
inactive: Potency [1] | Potency [2] | Potency [3] | outcome [4] | Potency [5] | outcome [6] | Potency [10] | outcome [7] | outcome [9]

N[C@@H](COP(=O)(O)O)C(=O)O
inactive: Potency [1] | Potency [2] | Potency [3] | outcome [4] | Potency [5] | Potency [10] | outcome [7] | outcome [8]

NCCS
inactive: Potency [1] | Potency [2] | Potency [3] | outcome [4] | Potency [5] | Potency [10] | outcome [7] | outcome [8] | outcome [9]

CN(C)c1ccc(C=O)cc1
inactive: Potency [1] | Potency [2] | Potency [3] | outcome [4] | Potency [5] | outcome [6] | outcome [7] | outcome [8] | outcome [9]

O=C1c2ccccc2C(=O)C1c1ccccc1
inactive: Potency [1] | Potency [2] | Potency [3] | outcome [4] | Potency [5] | Potency [10] | outcome [7] | outcome [8]

CCCCCCCCC(=O)Cl
inactive: Potency [1] | Potency [2] | Potency [3] | outcome [4] | outcome [6] | outcome [7] | outcome [8] | outcome [9]

CCOC(=O)c1ccc(OC(=O)CCCCCN=C(N)N)cc1
inactive: Potency [1] | Potency [2] | Potency [3] | outcome [4] | Potency [5] | Potency [10] | outcome [7] | outcome [8] | outcome [9]

CCCCCOC(=O)CCC
inactive: Potency [1] | Potency [2] | Potency [3] | outcome [4] | Potency [5] | outcome [7] | outcome [8] | outcome [9]

Cc1ccsc1/C=C/C1=NCCCN1C
inactive: Potency [1] | Potency [2] | Potency [3] | outcome [4] | outcome [6] | Potency [10] | outcome [7] | outcome [8] | outcome [9]

CCCC/C=C\CCCCCCCCCC=O
inactive: Potency [1] | Potency [2] | Potency [3] | outcome [4] | outcome [6] | outcome [7] | outcome [8] | outcome [9]

CCCCCCCC/C=C\CCCCCCCC(=O)OCCCC
inactive: Potency [1] | Potency [2] | Potency [3] | outcome [4] | outcome [6] | Potency [10] | outcome [7] | outcome [8] | outcome [9]

CCCCCCCCOS(=O)(=O)O
inactive: Potency [1] | Potency [2] | Potency [3] | outcome [4] | Potency [5] | Potency [10] | outcome [7] | outcome [8] | outcome [9]

C=C(C)C(=O)OCCN(CC)CC
inactive: Potency [1] | Potency [2] | Potency [3] | outcome [4] | outcome [6] | Potency [10] | outcome [7] | outcome [9]
